Screening results (PubChem)
IL-1B inflam inh: inflammasome signaling inhibition, IL-1 beta readout. activity change, % at 57.5 µM. 360,000 tested, 4.7% active. THP-1 LPS/ATP IL-1B secretion, AlphaLISA, 16 h; active compounds read low; in the data active means activity change below about -50%; inconclusive means mostly about -30% to -49%
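THP-1 cells pretreated 1 hr with compounds (up to 57.5 uM final), then stimulated with LPS (250 ng/mL final) plus ATP (1.25 mM final); secreted IL-1B measured by AlphaLISA after 16 hr, decreased signal indicating inhibition.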
HT1080 IDH1KD tx: kills HT-1080 cells with IDH1 knockdown. HT-1080 IDH1 knockdown viability, ATP luminescence, 48 h. Potency, µM (titrated, usually from 46.1 µM), inactives show at the top dose activity, negative = toxicity, actives largely listed as cytotoxic. 360,000 tested, 2% active. AID 686971;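 further: potency means the concentration at half of the fitted maximal effect; 0% = DMSO wells and -100% = cell-free medium wells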
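IDH1KD HT-1080 cells, 750/well, RPMI + 5% FBS; compound pinned after 2 h settling; 48 h, 37 °C; CellTiter-Glo luminescence; % activity normalised to DMSO and no-cell wells; curves fitted, classed by r2 and efficacy.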
DT40 TDP1 no CPT: qHTS for Inhibitors of human tyrosyl-DNA phosphodiesterase 1 (TDP1): qHTS in cells in absence of CPT | DT40 Tdp1-/- hTDP1 cells, no CPT, ATP luminescence, 48 h | Potency, µM (doses to about 46.2 µM), for inactives: at the top dose activity change, negative = growth inhibition, actives largely listed as inhibitors | 420,000 tested, 15% active; further: potency means the concentration at half of the fitted maximal effect; nearly all actives have a fitted effect of over 55% in size
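Luminescent ATP content (CellTiter-Glo) served as the growth readout. Knockout chicken DT40 cells expressing human TDP1 were exposed to compounds without camptothecin for a minimum 48 hr at 37 °C.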
TDP1 cell CPT: growth inhibition of DT40 Tdp1-/-;hTDP1 cells with camptothecin (screen for TDP1 inhibitors) | AID 686979 | Potency, µM (top dose mostly 46.2 µM), inactives show at the highest dose activity change, negative = growth inhibition, usual class: inhibitors | 420,000 tested, 12% active | chicken DT40 Tdp1-/-;hTDP1 cells + 20 nM CPT, ATP luminescence, 48 h; further: potency means the concentration at half of the fitted maximal effect; nearly all actives have a fitted effect of over 55% in size
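Chicken DT40 Tdp1-/- cells stably complemented with human TDP1 were seeded at 400 cells/well in medium containing 20 nM camptothecin, exposed to pin-transferred compounds, and grown at 37 °C for at least 48 hr. Viability was read as ATP luminescence.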
HT1080-NT tox: kills 2HG-producing HT-1080-NT fibrosarcoma cells. HT-1080-NT fibrosarcoma viability, CellTiter-Glo ATP luminescence, 48 h. Potency, µM (highest dose often 46.1 µM), inactives show at the top dose activity, negative = less viability, hits mostly cytotoxic. 360,000 tested, 1.6% active;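 further: NT is the 2HG producing partner of a matched IDH1 knockdown line; potency means the concentration at half of the fitted maximal effect; 0% = DMSO-treated cells and -100% = media-only wells without cells; nearly all actives have a fitted effect of over 55% in size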
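Viability by CellTiter-Glo luminescence after 48 h compound exposure at 37C of HT-1080-NT cells (750/well, RPMI, 5% FBS). % activity scaled between DMSO wells and medium-only wells, then curve-fitted and categorized by curve class.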
An asterisk follows results filed as active; ? = inconclusive; . = not tested or not shown. Compounds with a hit are over-represented: about 19% of the library has one in this group of screens. Unless noted, the call rests on the fitted dose curve; in most records, active means well fitted curve in the direction sought with a large enough effect; inconclusive means small, poorly fitted or top-dose-only effect, or another doubt; inactive means no such curve, though single readings can be large; an effect the other way counts as inactive or inconclusive. Unless noted, on the % scale 0 is the no-effect control and ±100 the full control effect.

SMILES | IL-1B inflam inh | HT1080 IDH1KD tx | DT40 TDP1 no CPT | TDP1 cell CPT | HT1080-NT tox
COC(=O)c1c(-c2ccc(S(C)(=O)=O)cc2)sc2cc(OC)ccc12 | -19.6 | -19.4% | 20.6µM* | ? | -1.7%
CCOc1cc(/C=C2\C(=O)N(CCC#N)N=C2C)ccc1OCC(N)=O | 9.0 | -15.6% | -4.6% | -24.4% | -4.6%
CCn1c(CNC(=O)c2ccco2)nnc1SCC(=O)c1ccc(OC)cc1 | 5.7 | 0.9% | ? | -18.2% | 12.9%
CC(=O)c1cccc(-c2ccnc3c2CC(C(=O)Nc2cccc(OC(F)(F)F)c2)O3)c1 (centres undefined) | -5.8 | 16.4µM* | ? | -4.3% | ?
COc1cccc(NC(=O)C2CCC(CNS(=O)(=O)c3csc(C(N)=O)c3)CC2)c1 (centres undefined) | . | . | -12.8% | ? | .
COc1cc2c(cc1OC)C(c1cccs1)N(C(=O)c1ccc(S(=O)(=O)N(C)C)cc1)CC2 (centres undefined) | ? | -5.2% | ? | ? | -3.2%
COc1ccc(C2=NN(c3ccccc3)C(c3ccc(OC)c(OC)c3)C2)cc1 (centres undefined) | 0.0 | -16.1% | -10.8% | -19.0% | 2.4%
Cc1ccc2nc(-c3ccc(Cl)cc3)c(CC3CCCCC3)n2c1 | -2.8 | ? | ? | ? | ?
Cc1cccc(CN2C(=O)c3ccccc3S(=O)(=O)c3ccc(C(=O)OCC4CCCO4)cc32)c1 (centres undefined) | . | . | -9.6% | -12.3% | .
COc1cccc(CNC(=O)C2CCN(c3nnc(-n4c(C)ccc4C)s3)CC2)c1OC | . | . | -62.7% | ? | .
COc1ccc(NC(=O)c2cc(-c3ccccc3Cl)on2)cc1 | -5.3 | 1.3% | ? | -2.6% | -0.5%
Cc1c(C(=O)OC2CCC(C)CC2)[nH]c2c1C(=O)CC(c1ccccc1Cl)C2 (centres undefined) | . | . | 4.61µM* | 5.17µM* | .
COc1ccc(C2C=C(c3ccccc3)Nc3ncnn32)cc1 (centres undefined) | -19.5 | 10.4% | ? | 18.4µM* | 15.8%
O=C(CNC(=O)c1ccccc1)OCC(=O)N1N=C(c2ccc(Cl)cc2)CC1c1ccco1 (centres undefined) | -9.1 | -0.4% | 18.7% | 1.1% | -2.4%
CC1=CN2C(=N)/C(=C/c3ccc([N+](=O)[O-])o3)C(=O)N=C2S1 | -104.2* | ? | 1.3µM* | 0.651µM* | ?
C[C@@H](CSc1ccccc1)CN1CC[C@H](C(C)(C)C)CCC1=O | -11.3 | 16.8% | 17.8µM* | ? | 0.0%
O=C(Nc1ccc(NS(=O)(=O)c2ccccc2)cc1)c1ccc(Cl)cc1 | 1.3 | -11.5% | -11.8% | -20.9% | -4.5%
CCN(C(=O)CSc1nnc(C(C)N(C)C)n1-c1ccc(F)cc1)C1CCS(=O)(=O)C1 (centres undefined) | 10.6 | 3.7% | 9.1% | -7.6% | 20.0%
Cc1ccc(C2=CC(c3ccc(Cl)cc3)n3nc(-c4ccc(C)cc4)nc3N2)cc1 (centres undefined) | . | . | ? | 32.6µM* | .
COC(=O)c1c(-c2ccc(Cl)cc2)noc1N1CCN(c2ccc(OC)cc2)CC1 | . | . | 25.9µM* | 23.1µM* | .
C=CCn1c(O)c(N=NC(=O)OCC)c2ccccc21 | 12.8 | 10.6% | ? | ? | 9.3%
C[C@@H]1Cn2cnc(C(=O)Nc3cccc(Cl)c3)c2C(=O)N1 | 0.0 | -0.8% | ? | ? | 4.6%
Cc1cc(NC(=O)CSc2nnc(-c3ccccc3F)n2C)no1 | 0.0 | 4.2% | 17.6% | 8.5% | 10.9%
OCC1OC(n2cnc3c(NCc4ccco4)ncnc32)C(O)C1O (centres undefined) | ? | 11.6µM* | 2.06µM* | 2.31µM* | 11.6µM*
NS(=O)(=O)c1cccc(NC(=O)c2cc(-c3cccs3)nc3ccccc23)c1 | -18.3 | -0.2% | 14.6µM* | 20.6µM* | -17.7%
COc1cccc2sc(NC(=O)c3ccc(Br)s3)nc12 | -0.5 | ? | ? | -24.0% | ?
